In paper PMC13541613, “GHT-SELEX demonstrates unexpectedly high intrinsic sequence specificity and complex DNA binding of many human transcription factors” one finds binding signal data, which are given here for 40 sequences.

Sequence of ZNF721 full-length (Q8TF20 other isoform, or with tags, fused parts or gaps): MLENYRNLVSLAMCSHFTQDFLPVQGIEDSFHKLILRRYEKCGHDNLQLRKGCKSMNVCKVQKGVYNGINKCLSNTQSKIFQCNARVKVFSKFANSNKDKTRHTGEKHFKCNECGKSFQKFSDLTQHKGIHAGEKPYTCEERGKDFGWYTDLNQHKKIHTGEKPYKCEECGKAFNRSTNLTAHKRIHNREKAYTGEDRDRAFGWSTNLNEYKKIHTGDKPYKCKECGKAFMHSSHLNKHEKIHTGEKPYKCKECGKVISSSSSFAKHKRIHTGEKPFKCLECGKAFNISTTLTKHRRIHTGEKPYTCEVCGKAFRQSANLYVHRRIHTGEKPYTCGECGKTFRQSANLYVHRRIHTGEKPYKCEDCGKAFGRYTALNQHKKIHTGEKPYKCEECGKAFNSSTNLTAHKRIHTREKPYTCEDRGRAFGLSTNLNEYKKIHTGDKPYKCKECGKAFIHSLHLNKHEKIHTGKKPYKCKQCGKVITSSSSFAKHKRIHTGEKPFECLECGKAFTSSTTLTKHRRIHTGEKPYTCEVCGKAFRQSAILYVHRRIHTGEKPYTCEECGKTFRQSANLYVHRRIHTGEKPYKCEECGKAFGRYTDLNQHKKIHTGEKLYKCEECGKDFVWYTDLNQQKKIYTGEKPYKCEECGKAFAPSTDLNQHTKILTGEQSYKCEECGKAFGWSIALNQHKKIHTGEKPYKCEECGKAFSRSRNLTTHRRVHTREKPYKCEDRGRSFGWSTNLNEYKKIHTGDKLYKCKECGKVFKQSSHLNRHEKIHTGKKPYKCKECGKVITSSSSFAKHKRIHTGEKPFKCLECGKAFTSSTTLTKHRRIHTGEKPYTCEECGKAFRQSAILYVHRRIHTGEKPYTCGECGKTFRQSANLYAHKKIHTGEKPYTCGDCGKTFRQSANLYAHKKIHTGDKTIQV
Sequence of ZNF721 DBD1 (Q8TF20 17-449): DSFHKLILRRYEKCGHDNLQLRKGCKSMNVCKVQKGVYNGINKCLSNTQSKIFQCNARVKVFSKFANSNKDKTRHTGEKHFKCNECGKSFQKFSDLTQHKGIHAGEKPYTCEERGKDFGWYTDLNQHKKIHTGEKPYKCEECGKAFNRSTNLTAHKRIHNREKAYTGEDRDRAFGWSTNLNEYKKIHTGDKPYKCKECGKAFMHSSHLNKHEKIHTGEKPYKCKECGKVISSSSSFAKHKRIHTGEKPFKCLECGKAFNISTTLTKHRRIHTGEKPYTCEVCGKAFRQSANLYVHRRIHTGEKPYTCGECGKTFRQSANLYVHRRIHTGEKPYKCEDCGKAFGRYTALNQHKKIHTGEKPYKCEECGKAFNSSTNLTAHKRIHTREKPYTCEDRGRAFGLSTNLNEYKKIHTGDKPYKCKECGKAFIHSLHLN

One experiment concerns the target ZNF721 full-length (Homo sapiens, UniProt Q8TF20-2 1-923). The experiment can be described thus: HT-SELEX; 20 mM HEPES pH 7, 140 mM KCl, 5 mM NaCl, 1 mM K2HPO4, 2 mM MgSO4, 100 uM EGTA, ZnSO4, 0.1% Tween20; room temperature, 1 h; high values mean tight binding. Particulars: protein: ivt; tags: eGFP (N-terminal); dsDNA, one strand shown. The procedure, abridged:
(§1)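 Full-length or DNA-binding-domain forms of a tagged transcription factor were produced in HEK293 lysate or cell-free extract and immobilised on beads. Incubation with a randomized 40-base DNA library ran for 1 h at room temperature in HEPES/KCl low-stringency buffer with Tween20, after which bound DNA was washed, heat-eluted, PCR-amplified over successive cycles and Illumina-sequenced. Binding strength is given as the relative k-mer count in selected reads, higher for tighter binding.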
As to GCCCCTCCCC, the binding signal stood at 0.144 relative 10-mer count.
The sequence CACCCACCCA showed a binding signal of 0.192 relative 10-mer count.
The sequence CCCCCCTGCC gave a binding signal of 0.121 relative 10-mer count.
As to CCAACCCCCC, the binding signal was found to be 0.169 relative 10-mer count.
GCCCGCCCCC had a binding signal of 0.106 relative 10-mer count.
AAAAGCGTAC registered a binding signal of 0.118 relative 10-mer count.
The sequence CACCACCCCC gave a binding signal of 0.276 relative 10-mer count.
ATCCCCACCC came in with a binding signal of 0.114 relative 10-mer count.
Consider ACCACCCTCC, for which the binding signal was determined as 0.124 relative 10-mer count.
As for CGCCCCCACC, the binding signal is 0.19 relative 10-mer count.
CAGCATACCC: the binding signal worked out at 0.596 relative 10-mer count.
For the sequence CCCCGCCCCC, the binding signal was determined as 0.297 relative 10-mer count.
CTTCATACTC came in with a binding signal of 0.167 relative 10-mer count.
CAAAAAAAAA: the binding signal was 0.226 relative 10-mer count.
In turn, AGGGGAGGGG yielded a binding signal of 0.13 relative 10-mer count.
As to CGAAAAAAAA, the binding signal was 0.137 relative 10-mer count.
Still for that read-out and setting: under CCCCTCACCC stands 0.187 relative 10-mer count; under CCCTCCCCCG, 0.145 relative 10-mer count; under CCGTCCACCC, 0.103 relative 10-mer count.
For CACCCCCTCC, the binding signal was determined as 0.159 relative 10-mer count.
Regarding CCAACCCACC, the binding signal stood at 0.171 relative 10-mer count.
CCCCCCCCCA came in with a binding signal of 0.16 relative 10-mer count.
The same measure, in the same setting: with GCCCCCTCCC the figure was 0.134 relative 10-mer count; with CCACCCCCCC, 0.32 relative 10-mer count.
Consider AAAAAAGAAG, for which the binding signal worked out at 0.101 relative 10-mer count.
AAGCATACCC yielded a binding signal of 0.253 relative 10-mer count.
Consider CCCCCCGCCA, for which the binding signal is 0.113 relative 10-mer count.
The same measure, in the same setting: with AAGCTGCACC the figure was 0.143 relative 10-mer count; with CCCGCCCCCA, 0.153 relative 10-mer count; with CCACCACCCC, 0.455 relative 10-mer count.
On the same count and under the same terms, with CAGCCCCACC the figure was 0.116 relative 10-mer count.
For the sequence CCCCCTCCCA, the binding signal was found to be 0.157 relative 10-mer count.
ACACCCCACC registered a binding signal of 0.13 relative 10-mer count.
Sequence CCTCCCCCTC displayed a binding signal of 0.15 relative 10-mer count.
In turn, CCTCCCCCGC gave a binding signal of 0.131 relative 10-mer count.
CCTCCCCCCA had a binding signal of 0.18 relative 10-mer count.
For the sequence AAAAAAAAAG, the binding signal stood at 0.384 relative 10-mer count.
CACCACCCCG came in with a binding signal of 0.135 relative 10-mer count.
CTCCCCCTCC had a binding signal of 0.14 relative 10-mer count.
On the same count and under the same terms, with CCCACCCTAC the figure was 0.114 relative 10-mer count.

The next experiment has as its target ZNF721 DBD1 (Homo sapiens, UniProt Q8TF20-2 29-461). The experiment is described as above. Particulars: protein: ivt; tags: eGFP (N-terminal); dsDNA, one strand shown. An outline of the steps: as §1
Regarding GCCCCTCCCC, the binding signal turned out to be 0.00596 relative 10-mer count.
On to CACCCACCCA, for which the binding signal was determined as 0.00835 relative 10-mer count.
Take CCCCCCTGCC: the binding signal was found to be 0.00399 relative 10-mer count.
Sequence CCAACCCCCC had a binding signal of 0.0056 relative 10-mer count.
GCCCGCCCCC came in with a binding signal of 0.00413 relative 10-mer count.
For AAAAGCGTAC, the binding signal was found to be 0.0294 relative 10-mer count.
Same read-out and setting: under CACCACCCCC stands 0.0117 relative 10-mer count.
Sequence ATCCCCACCC returned a binding signal of 0.00459 relative 10-mer count.
Still for that read-out and setting: with ACCACCCTCC the figure was 0.00523 relative 10-mer count; with CGCCCCCACC, 0.00945 relative 10-mer count; with CAGCATACCC, 0.00271 relative 10-mer count.
Same read-out and setting: with CCCCGCCCCC the figure was 0.0122 relative 10-mer count; with CTTCATACTC, 0.271 relative 10-mer count; with CAAAAAAAAA, 0.0215 relative 10-mer count.
On the same count and under the same terms, under AGGGGAGGGG stands 0.00665 relative 10-mer count; under CGAAAAAAAA, 0.0159 relative 10-mer count; under CCCCTCACCC, 0.00711 relative 10-mer count.
For CCCTCCCCCG, the binding signal was 0.00555 relative 10-mer count.
In the case of CCGTCCACCC, the binding signal worked out at 0.00472 relative 10-mer count.
CACCCCCTCC came in with a binding signal of 0.00899 relative 10-mer count.
As for CCAACCCACC, the binding signal is 0.00642 relative 10-mer count.
With CCCCCCCCCA, the binding signal is 0.00477 relative 10-mer count.
On to GCCCCCTCCC, for which the binding signal was 0.00633 relative 10-mer count.
In turn, CCACCCCCCC gave a binding signal of 0.0122 relative 10-mer count.
Regarding AAAAAAGAAG, the binding signal worked out at 0.0198 relative 10-mer count.
In turn, AAGCATACCC displayed a binding signal of 0.076 relative 10-mer count.
CCCCCCGCCA: the binding signal was determined as 0.00445 relative 10-mer count.
On to AAGCTGCACC, for which the binding signal was found to be 0.0827 relative 10-mer count.
The same measure, in the same setting: under CCCGCCCCCA stands 0.00706 relative 10-mer count; under CCACCACCCC, 0.0194 relative 10-mer count.
Consider CAGCCCCACC, for which the binding signal was found to be 0.00349 relative 10-mer count.
Same read-out and setting: with CCCCCTCCCA the figure was 0.00784 relative 10-mer count; with ACACCCCACC, 0.00413 relative 10-mer count; with CCTCCCCCTC, 0.00807 relative 10-mer count.
Sequence CCTCCCCCGC showed a binding signal of 0.00647 relative 10-mer count.
Regarding CCTCCCCCCA, the binding signal came out at 0.00761 relative 10-mer count.
Sequence AAAAAAAAAG registered a binding signal of 0.0474 relative 10-mer count.
As for CACCACCCCG, the binding signal was 0.00518 relative 10-mer count.
On to CTCCCCCTCC, for which the binding signal was 0.00784 relative 10-mer count.
CCCACCCTAC returned a binding signal of 0.00748 relative 10-mer count.

Another experiment deals with ZNF721 DBD2 (Homo sapiens, UniProt Q8TF20-2 395-923). Described as above. Particulars: protein: ivt; tags: eGFP (N-terminal); dsDNA, one strand shown. The procedure, abridged: as §1
Sequence of ZNF721 DBD2 (Q8TF20 383-911): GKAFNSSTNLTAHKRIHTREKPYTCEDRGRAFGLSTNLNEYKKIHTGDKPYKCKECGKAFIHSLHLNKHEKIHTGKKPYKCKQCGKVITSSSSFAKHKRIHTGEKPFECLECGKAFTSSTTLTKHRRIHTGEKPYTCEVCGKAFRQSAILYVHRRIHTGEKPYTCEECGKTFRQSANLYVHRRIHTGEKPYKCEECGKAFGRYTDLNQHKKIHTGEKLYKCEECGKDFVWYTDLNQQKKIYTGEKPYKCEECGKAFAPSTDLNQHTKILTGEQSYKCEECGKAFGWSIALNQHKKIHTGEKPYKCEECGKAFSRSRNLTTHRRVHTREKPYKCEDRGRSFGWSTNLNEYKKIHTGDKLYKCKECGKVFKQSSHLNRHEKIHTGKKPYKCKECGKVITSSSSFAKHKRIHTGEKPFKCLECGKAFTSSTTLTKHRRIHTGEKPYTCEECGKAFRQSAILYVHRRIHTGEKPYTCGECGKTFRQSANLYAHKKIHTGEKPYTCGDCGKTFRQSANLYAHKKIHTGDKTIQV
Regarding GCCCCTCCCC, the binding signal came to 0.00551 relative 10-mer count.
CACCCACCCA gave a binding signal of 0.00503 relative 10-mer count.
Same read-out and setting: with CCCCCCTGCC the figure was 0.00168 relative 10-mer count; with CCAACCCCCC, 0.00144 relative 10-mer count.
On to GCCCGCCCCC, for which the binding signal turned out to be 0.00132 relative 10-mer count.
The sequence AAAAGCGTAC came in with a binding signal of 0.0176 relative 10-mer count.
The same measure, in the same setting: under CACCACCCCC stands 0.0024 relative 10-mer count; under ATCCCCACCC, 0.00515 relative 10-mer count.
On the same count and under the same terms, under ACCACCCTCC stands 0.00324 relative 10-mer count; under CGCCCCCACC, 0.00515 relative 10-mer count; under CAGCATACCC, 0.909 relative 10-mer count.
On the same count and under the same terms, under CCCCGCCCCC stands 0.00228 relative 10-mer count; under CTTCATACTC, 0.00132 relative 10-mer count; under CAAAAAAAAA, 0.0886 relative 10-mer count.
Sequence AGGGGAGGGG returned a binding signal of 0.00479 relative 10-mer count.
As to CGAAAAAAAA, the binding signal was 0.0695 relative 10-mer count.
As to CCCCTCACCC, the binding signal amounted to 0.00503 relative 10-mer count.
Sequence CCCTCCCCCG displayed a binding signal of 0.00467 relative 10-mer count.
For the sequence CCGTCCACCC, the binding signal was determined as 0.0036 relative 10-mer count.
In turn, CACCCCCTCC came in with a binding signal of 0.00719 relative 10-mer count.
CCAACCCACC: the binding signal is 0.00395 relative 10-mer count.
On the same count and under the same terms, with CCCCCCCCCA the figure was 0.00312 relative 10-mer count; with GCCCCCTCCC, 0.00384 relative 10-mer count.
The sequence CCACCCCCCC had a binding signal of 0.00336 relative 10-mer count.
Take AAAAAAGAAG: the binding signal was 0.0207 relative 10-mer count.
With AAGCATACCC, the binding signal turned out to be 0.0243 relative 10-mer count.
Regarding CCCCCCGCCA, the binding signal was found to be 0.00372 relative 10-mer count.
Same read-out and setting: with AAGCTGCACC the figure was 0.0024 relative 10-mer count; with CCCGCCCCCA, 0.00132 relative 10-mer count.
In the case of CCACCACCCC, the binding signal came to 0.00419 relative 10-mer count.
As for CAGCCCCACC, the binding signal came out at 0.0291 relative 10-mer count.
With CCCCCTCCCA, the binding signal turned out to be 0.00455 relative 10-mer count.
Sequence ACACCCCACC yielded a binding signal of 0.00204 relative 10-mer count.
In turn, CCTCCCCCTC had a binding signal of 0.00467 relative 10-mer count.
Still for that read-out and setting: with CCTCCCCCGC the figure was 0.00348 relative 10-mer count.
The same measure, in the same setting: under CCTCCCCCCA stands 0.0036 relative 10-mer count.
Still for that read-out and setting: with AAAAAAAAAG the figure was 0.0982 relative 10-mer count; with CACCACCCCG, 0.00312 relative 10-mer count.
In turn, CTCCCCCTCC showed a binding signal of 0.00324 relative 10-mer count.
Regarding CCCACCCTAC, the binding signal was determined as 0.0116 relative 10-mer count.
